Compounds without any hit were thinned out: in the full panel of roughly 83,000, 20% have a hit.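 Step 1: grow cells in 96-well plates. Step 2: add test compound at a single concentration. Step 3: incubate 48 h. Step 4: record percent growth.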 The source made the active and inactive calls. The calls were made as follows: active = growth percent below 10; inactive = the rest.
The compounds below were run on NCI-H226 lung (assay: NCI-60 one-dose screen, 48 h (100 = growth as untreated, 0 = no growth, -100 = all killed)). Settings: 10 µM unless noted.
For `CCNC(=O)Oc1ccc(/C(=C(/C)Cc2ccc(OC)cc2)c2ccc(OCCN3CCCCC3)cc2)cc1`, the growth was 86.5% (inactive). In the case of `COC(=O)C(Cc1ccccc1)NC(=O)c1ccc(NC(=O)c2[nH]c(C)c(Cl)c2Cl)c(OC(C)C)c1` (centres undefined), the growth is reported as 88.6% (inactive). In the case of `Cc1ccc(S(=O)(=O)Oc2ccc3sc4cccc(NCCN(C)C)c4c(=O)c3c2)cc1`, the growth is reported as -71.9% (active). In the case of `O=C(Nc1ncccc1OCc1ccccc1)NC1CCCCCC1`, the growth is reported as 73.8% (inactive). In the case of `CCNc1nc(O)c(/C=C2\C=Nc3ncccc32)s1`, the growth is reported as 10.8% (inactive). For `Ic1ccccc1I`, the growth was 90.5% (inactive). With `CC1=C2[C@@H](CC1)[C@]1(C)O[C@@](C3CCCCC3)(C[C@H]1OC(=O)CO)[C@H]2OC(=O)/C=C/c1ccccc1` the growth was 76.5% (inactive). For `Cc1ccc(-c2csc(NC(=O)c3ccccc3CN3C(=O)c4ccccc4C3=O)n2)cc1`, the growth was 92% (inactive). `Oc1c(CN2CCCC2)cc(CSCc2ccccc2)c2cccnc12` was tested, and the growth was -4.43% (active). In the case of `Cc1ccc(-c2nc(SCc3nc4cc(Cl)c(Cl)cc4[nH]3)[nH]c(=O)c2C#N)cc1`, the growth is reported as 103% (inactive). For `CC/C=C\CCC/C=C1/C(=O)C=C[C@@H]1C/C=C\CCCC(=O)OC`, the growth was 77% (inactive). In the case of `C=C1C(=O)O[C@H]2[C@H]1CC/C(Cn1cc(CCC)nn1)=C\CC[C@@]1(C)O[C@@H]21`, the growth is reported as -37.4% (active). `CN(C)CCCC1(c2ccc(F)cc2)OCc2cc(-c3ccc4cc[nH]c4c3)ccc21` (centres undefined) was tested, and the growth was 95.2% (inactive). For `COc1ccc(CCN(CC(=O)N(CC(N)=O)C2CCC[C@@H]2OCc2ccccc2)C(=O)CN(C(=O)CN(CCc2ccc(Cl)cc2)C(=O)CN(C(=O)CN(C)Cc2ccccc2F)[C@H](C)C2CCCCC2)[C@H](C)C2CCCCC2)cc1OC` (some centres undefined), the growth was 53.5% (inactive).
